In PubChem BioAssay (Tox21):
Inconclusive results are not listed. Active and inactive are the calls of the source. Unless noted, the call rests on the fitted dose curve; in most records, active means well fitted curve in the direction sought with a large enough effect in the repeat runs; inconclusive means weak or mixed curves; inactive means no such curve, though single readings can be large; an effect the other way counts as inactive or inconclusive.

Tests used:
[1] = qHTS assay for small molecule agonists of the p53 signaling pathway (AID 651631; calls by dose curve; further: nearly all actives have a fitted effect of over 15% in size)
How it was run: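 Fluorescence intensity from cleaved LiveBLAzer B/G substrate (2 h, room temperature) served as the signal. Beforehand, HCT-116 reporter cells bearing p53 response elements were treated 16 h at 37 °C with DMSO-dissolved compounds.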

[2] = qHTS assay for small molecules that induce genotoxicity in human embryonic kidney cells expressing luciferase-tagged ATAD5 (AID 651632); further: nearly all actives have a fitted effect of over 15% in size
How it was run: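 Quantitative HTS in HEK293T expressing luciferase-tagged ATAD5, whose levels rise upon DNA damage. Exposure ran 16 hr at 37C and 5% CO2, with luminescence read 30 min after Amplite addition at room temperature.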

[3] = qHTS assay for small molecule agonists of the p53 signaling pathway - cell viability (AID 651633; calls by dose curve;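 further: p53RE-bla HCT reporter cells with a stable beta-lactamase p53 reporter; series mostly up to about 83 µM; nearly all actives have a fitted effect of over 30% in size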)
How it was run: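 Viability counter-read: CellTiter-Glo luminescence (30 min, room temperature) in the same p53RE-bla plates. These plates had been exposed to compounds for 16 h at 37 C.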

[4] = qHTS assay for small molecules that induce genotoxicity in human embryonic kidney cells expressing luciferase-tagged ATAD5 - cell viability (AID 651634; calls by dose curve; further: nearly all actives have a fitted effect of over 25% in size)
How it was run: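 After 15.5 hr incubation with compound at 37C, 5% CO2, HEK293T ATAD5-luciferase cells received CellTiter-Fluor reagent; fluorescence intensity was quantified following 30 min at 37C.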

[5] = qHTS assay for small molecule disruptors of the mitochondrial membrane potential (AID 720635)
How it was run: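 Mitochondrial membrane potential tracked with Mito-MPS dye, red aggregates (ex 540/em 590 nm) against green monomers (ex 490/em 535 nm). Compound treatment 1 hr at 37C, dye 30 min in HepG2.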

[6] = qHTS assay to test for compound auto fluorescence at 590 nm (red) in HepG2 cells (AID 720674)
How it was run: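 We screened compounds on adherent HepG2 cells, incubating them for an hour at 37 C in 5% CO2 before reading emission at 590 nm under 540 nm excitation; values reflect equivalence to Rose Bengal sodium fluorescence.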

[7] = qHTS assay to test for compound auto fluorescence at 535 nm (green) in HepG2 cells (AID 720675)
[8] = qHTS assay to test for compound auto fluorescence at 460 nm (blue) in HEK293 cells (AID 720678)
How it was run: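 Blue-channel (Ex/Em 405/460 nm) intensity measured in HEK293 cultures after overnight compound exposure at 37C; signal expressed relative to triamterene. Cells plated 2,000 per well in 10% dialyzed FBS medium and allowed 4-5 hr to attach.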

[9] = qHTS assay to test for compound auto fluorescence at 590 nm (red) in HEK293 cells (AID 720679)
How it was run: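 Red-channel autofluorescence (Ex/Em 540/590 nm; Rose Bengal sodium reference) was measured after overnight 37C, 5% CO2 exposure of attached HEK293 cells, 2,000 per well in medium with 10% dialyzed FBS.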

[10] = qHTS assay to test for compound auto fluorescence at 535 nm (green) in HEK293 cells (AID 720680)
[11] = qHTS assay to test for compound auto fluorescence at 460 nm (blue) in HEK293 cell free culture (AID 720681)
How it was run: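 Blue fluorescence (Ex 405/Em 460 nm, triamterene-equivalent) was read immediately after pin transfer of compound or DMSO into medium (DMEM, 10% FBS) without cells.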

[12] = qHTS assay to test for compound auto fluorescence at 535 nm (green) in HEK293 cell free culture (AID 720682)
How it was run: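 Intrinsic compound fluorescence is measured in culture medium containing 10% FBS, with excitation at 485 nm and detection at 535 nm, referenced to fluorescein.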

[13] = qHTS assay to test for compound auto fluorescence at 590 nm (red) in HEK293 cell free culture (AID 720683)
How it was run: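 Red-channel autofluorescence of compounds in culture medium (DMEM, 10% FBS), no cells, measured at 540/590 nm. Rose Bengal sodium is the reference fluorophore for equivalence.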

[14] = qHTS assay to test for compound auto fluorescence at 590 nm (red) in HepG2 cell free culture (AID 720684)
How it was run: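 No cells present: MEM + 10% FBS only. Compound pinned in, red label read (540/590 nm). Activity = fluorescence equivalent to Rose Bengal sodium.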

[15] = qHTS assay to test for compound auto fluorescence at 460 nm (blue) in HepG2 cell free culture (AID 720685)
How it was run: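 Cell-free plates of MEM plus 10% FBS received 23 nL compound or DMSO vehicle; blue-channel (405/460 nm) intensity scored against triamterene as reference fluorophore.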

[16] = qHTS assay to test for compound auto fluorescence at 535 nm (green) in HepG2 cell free culture (AID 720686)
[17] = qHTS assay to test for compound auto fluorescence at 460 nm (blue) in HepG2 cells (AID 720687)
How it was run: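 Blue-channel autofluorescence (Ex/Em 405/460 nm, triamterene-equivalent) was measured after 1 hr compound exposure at 37 C, 5% CO2. Cells were HepG2, plated overnight at 37 C in MEM plus 10% FBS.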

[18] = target: Glucocorticoid receptor (Homo sapiens) (UniProt P04150); assay: qHTS assay to identify small molecule agonists of the glucocorticoid receptor (GR) signaling pathway (AID 720691; active means well fitted activation curve with a large enough effect in the signal ratio in the repeat runs, not every such curve was filed as active; the % refers to the signal ratio)
Glucocorticoid receptor (Homo sapiens), sequence (P04150 whole entry, looked up): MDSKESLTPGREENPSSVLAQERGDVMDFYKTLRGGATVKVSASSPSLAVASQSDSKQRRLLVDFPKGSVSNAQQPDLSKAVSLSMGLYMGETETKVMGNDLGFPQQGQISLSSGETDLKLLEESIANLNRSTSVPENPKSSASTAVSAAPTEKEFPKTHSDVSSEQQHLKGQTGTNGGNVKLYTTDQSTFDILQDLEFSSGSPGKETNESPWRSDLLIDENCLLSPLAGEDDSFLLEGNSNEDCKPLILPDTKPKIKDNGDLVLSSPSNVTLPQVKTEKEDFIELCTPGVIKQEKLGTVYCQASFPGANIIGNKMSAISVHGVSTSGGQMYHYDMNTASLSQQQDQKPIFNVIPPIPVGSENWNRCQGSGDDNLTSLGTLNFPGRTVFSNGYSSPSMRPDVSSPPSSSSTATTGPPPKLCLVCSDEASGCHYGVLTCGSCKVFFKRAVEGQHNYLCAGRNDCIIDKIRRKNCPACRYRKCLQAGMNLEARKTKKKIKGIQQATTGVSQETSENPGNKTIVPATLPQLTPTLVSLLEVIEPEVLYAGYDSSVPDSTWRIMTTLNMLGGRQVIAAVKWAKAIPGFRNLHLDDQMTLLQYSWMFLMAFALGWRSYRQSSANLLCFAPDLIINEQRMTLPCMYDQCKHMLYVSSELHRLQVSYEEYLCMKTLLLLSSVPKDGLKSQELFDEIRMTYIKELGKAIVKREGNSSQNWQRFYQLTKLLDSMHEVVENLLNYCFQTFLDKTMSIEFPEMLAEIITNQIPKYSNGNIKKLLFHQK
How it was run: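 Cells: GR-bla HeLa, endogenous GR with stably integrated GRE-beta-lactamase reporter. Treatment 18 h, 37 C, compounds delivered in DMSO. Detection via LiveBLAzer B/G FRET substrate, 2 h RT, fluorescence intensity.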

[19] = target: Glucocorticoid receptor (Homo sapiens) (UniProt P04150); assay: qHTS assay to identify small molecule antagonists of the glucocorticoid receptor (GR) signaling pathway (AID 720692; active means well fitted inhibition curve with a large enough effect in the signal ratio in the repeat runs, not every such curve was filed as active; the % refers to the signal ratio)
How it was run: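 Quantitative HTS in antagonist format: HeLa cells expressing endogenous GR and a stably integrated GRE-bla reporter, stimulated with 5 nM dexamethasone (final) alongside test compounds for 18 h.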

[20] = qHTS assay for small molecule disruptors of the mitochondrial membrane potential - cell viability (AID 720634; calls by dose curve;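 further: human HepG2 liver cancer cells; series mostly up to about 83 µM; nearly all actives have a fitted effect of over 20% in size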)
How it was run: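 ATP-based luminescent viability readout (CellTiter-Glo, 30 min, room temperature) in HepG2 cells multiplexed with the m-MPI membrane potential dye; compound exposure lasted 1 hr at 37 C.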
On the % scale 0 is the no-effect control and ±100 the full control effect.

COc1cnc(NS(=O)(=O)c2ccc(N)cc2)nc1
inactive: Potency [1] | Potency [2] | outcome [3] | outcome [4] | Potency [5] | fluorescence, relative to Rose Bengal [6] -0.0895% [at 18.6 µM] | fluorescence, % of fluorescein control [7] -0.0734% [at 18.6 µM] | fluorescence, % of triamterene [8] 0.0096% [at 18.6 µM] | fluorescence, % of fluorescent control [9] 0.0444% [at 18.6 µM] | fluorescence, % of fluorescein [10] -0.0702% [at 18.6 µM] | fluorescence, % of fluorescent control [11] 0.0732% [at 18.6 µM] | activity change [12] -0.0115% [at 18.6 µM] | fluorescence, % of fluorescent control [13] -0.0163% [at 18.6 µM] | fluorescence, % of Rose Bengal [14] 0.414% [at 18.6 µM] | fluorescence, % of fluorescent control [15] 0.0024% [at 18.6 µM] | fluorescence, % of fluorescein control [16] 0.0043% [at 18.6 µM] | fluorescence, % of fluorescent control [17] 0.0082% [at 18.6 µM] | Potency [18] | outcome [19]

CC(=O)Oc1ccc(C(C)=O)cc1
inactive: Potency [1] | Potency [2] | outcome [3] | outcome [4] | outcome [20] | outcome [6] | outcome [7] | outcome [8] | outcome [9] | outcome [10] | outcome [11] | outcome [12] | outcome [13] | outcome [14] | outcome [15] | outcome [16] | outcome [17]

O=c1[nH]c(=O)c2cn[nH]c2[nH]1
inactive: Potency [1] | Potency [2] | outcome [3] | outcome [4] | outcome [6] | outcome [7] | outcome [8] | outcome [9] | outcome [10] | outcome [11] | outcome [12] | outcome [13] | outcome [14] | outcome [15] | outcome [16] | outcome [17] | Potency [18] | outcome [19]

CNCCc1ccccn1
inactive: Potency [1] | Potency [2] | outcome [3] | outcome [4] | outcome [20] | fluorescence, relative to Rose Bengal [6] 0.136% [at 18.6 µM] | fluorescence, % of fluorescein control [7] -0.0784% [at 18.6 µM] | fluorescence, % of triamterene [8] 0.106% [at 18.6 µM] | fluorescence, % of fluorescent control [9] 0.589% [at 18.6 µM] | fluorescence, % of fluorescein [10] -0.0419% [at 18.6 µM] | activity change [12] -0.037% [at 18.6 µM] | fluorescence, % of fluorescent control [13] -0.0269% [at 18.6 µM] | fluorescence, % of Rose Bengal [14] 0.0243% [at 18.6 µM] | fluorescence, % of fluorescent control [15] 0.0418% [at 18.6 µM] | fluorescence, % of fluorescein control [16] -0.0162% [at 18.6 µM] | fluorescence, % of fluorescent control [17] 0.114% [at 18.6 µM] | Potency [18] | outcome [19]

COc1cc2nc(N3CCN(C(=O)C4CCCO4)CC3)nc(N)c2cc1OC (stereo not drawn)
inactive: Potency [1] | Potency [2] | outcome [3] | outcome [4] | outcome [6] | outcome [7] | outcome [8] | outcome [9] | outcome [10] | outcome [11] | outcome [12] | outcome [13] | outcome [14] | outcome [15] | outcome [16] | outcome [17] | Potency [18] | outcome [19]

O=C1c2ccccc2C(=O)N1CO
inactive: Potency [1] | Potency [2] | outcome [3] | outcome [4] | outcome [6] | outcome [7] | outcome [8] | outcome [9] | outcome [10] | outcome [11] | outcome [12] | outcome [13] | outcome [14] | outcome [15] | outcome [16] | outcome [17] | Potency [18] | outcome [19]

Cc1cc(O)c(Cl)cc1C
inactive: Potency [1] | Potency [2] | outcome [3] | outcome [4] | outcome [20] | outcome [6] | outcome [7] | outcome [8] | outcome [9] | outcome [10] | outcome [11] | outcome [12] | outcome [13] | outcome [14] | outcome [15] | outcome [16] | outcome [17] | Potency [18] | outcome [19]

C/C=C/C(=O)CCCC
inactive: Potency [1] | Potency [2] | outcome [4] | outcome [20] | Potency [5] | outcome [6] | outcome [7] | outcome [8] | outcome [9] | outcome [10] | outcome [11] | outcome [12] | outcome [13] | outcome [14] | outcome [15] | outcome [16] | outcome [17]

CC1(C)CC(N)CC(C)(C)N1
inactive: Potency [1] | Potency [2] | outcome [3] | outcome [4] | outcome [20] | outcome [6] | outcome [7] | outcome [8] | outcome [9] | outcome [10] | outcome [11] | outcome [12] | outcome [13] | outcome [14] | outcome [15] | outcome [16] | outcome [17]

C=CC(=O)OCC[N+](C)(C)C
inactive: Potency [1] | Potency [2] | outcome [3] | outcome [4] | outcome [6] | outcome [7] | outcome [8] | outcome [9] | outcome [10] | outcome [11] | outcome [12] | outcome [13] | outcome [14] | outcome [15] | outcome [16] | outcome [17]

CCC(C)(C)C
inactive: Potency [1] | Potency [2] | outcome [3] | outcome [4] | outcome [20] | outcome [6] | outcome [7] | outcome [8] | outcome [9] | outcome [10] | outcome [11] | outcome [12] | outcome [13] | outcome [14] | outcome [15] | outcome [16] | outcome [17] | Potency [18]

CCN(CC)CC
inactive: Potency [1] | Potency [2] | outcome [3] | outcome [4] | outcome [20] | outcome [6] | outcome [7] | outcome [8] | outcome [9] | outcome [10] | outcome [11] | outcome [12] | outcome [13] | outcome [14] | outcome [15] | outcome [16] | outcome [17] | Potency [18] | outcome [19]

CN(C)c1cc(NC(=O)CNC(C)(C)C)c(O)c2c1C[C@H]1C[C@H]3[C@H](N(C)C)C(=O)C(C(N)=O)=C(O)[C@@]3(O)C(=O)C1=C2O
inactive: Potency [1] | Potency [2] | outcome [3] | outcome [4] | outcome [6] | outcome [7] | outcome [8] | outcome [10] | outcome [12] | outcome [13] | outcome [14] | outcome [15] | outcome [16] | outcome [17]
